The target in test [1] is RAC-alpha serine/threonine-protein kinase (Homo sapiens) (UniProt P31749). To be noted: at 0.1 µM.
Test [2] has the same target. The note with it: at 1 µM.
Test [3] addresses RAC-beta serine/threonine-protein kinase (Homo sapiens) (UniProt P31751). To be noted: at 0.1 µM.
For test [4] the target is unchanged. The note with it: at 1 µM.
For test [5], the target named is RAC-gamma serine/threonine-protein kinase (Homo sapiens) (UniProt Q9Y243). To be noted: at 0.1 µM.
The target is the same in test [6]. To be noted: at 1 µM.
The target in test [7] is G protein-coupled receptor kinase 6 (Homo sapiens) (UniProt P43250). The note with it: at 0.1 µM.
Test [8] has the same target. To be noted: at 1 µM.
In test [9] the target is T1, Rhodopsin kinase GRK7 (Homo sapiens) (UniProt Q8WTQ7).
T1 sequence (whole entry): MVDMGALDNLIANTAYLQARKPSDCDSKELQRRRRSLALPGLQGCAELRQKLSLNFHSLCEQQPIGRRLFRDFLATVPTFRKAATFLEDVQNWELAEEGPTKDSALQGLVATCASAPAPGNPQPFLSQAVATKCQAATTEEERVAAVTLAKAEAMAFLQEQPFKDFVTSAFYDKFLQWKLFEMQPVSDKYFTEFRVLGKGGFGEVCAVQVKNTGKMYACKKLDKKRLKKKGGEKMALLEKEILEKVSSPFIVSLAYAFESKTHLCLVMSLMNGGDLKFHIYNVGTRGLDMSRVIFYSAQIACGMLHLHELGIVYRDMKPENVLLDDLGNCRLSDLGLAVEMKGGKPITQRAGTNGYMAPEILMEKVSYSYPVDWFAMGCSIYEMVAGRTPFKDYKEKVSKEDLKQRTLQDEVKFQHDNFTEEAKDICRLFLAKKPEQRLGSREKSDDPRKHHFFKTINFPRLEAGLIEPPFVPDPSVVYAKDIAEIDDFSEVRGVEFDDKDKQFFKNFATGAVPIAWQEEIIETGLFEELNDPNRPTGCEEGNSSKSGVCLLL
The note with it: at 0.1 µM.

The target in test [10] is T1, Rhodopsin kinase GRK7 (Homo sapiens). To be noted: at 1 µM.
Test [11] addresses Serine/threonine-protein kinase MRCK alpha (Homo sapiens) (UniProt Q5VT25). To be noted: at 0.1 µM.
For test [12] the target is unchanged. To be noted: at 1 µM.
The target in test [13] is Serine/threonine-protein kinase MRCK beta (Homo sapiens) (UniProt Q9Y5S2). The note with it: at 0.1 µM.
Test [14] shares this target. To be noted: at 1 µM.
The target in test [15] is Ribosomal protein S6 kinase alpha-5 (Homo sapiens) (UniProt O75582). The note with it: at 0.1 µM.
Test [16] shares this target. The note with it: at 1 µM.
Test [17] addresses Ribosomal protein S6 kinase alpha-4 (Homo sapiens) (UniProt O75676). The note with it: at 0.1 µM.
Test [18] shares this target. The note with it: at 1 µM.
Test [19] addresses Ribosomal protein S6 kinase beta-1 (Homo sapiens) (UniProt P23443). To be noted: at 0.1 µM.
The target is the same in test [20]. To be noted: at 1 µM.

Serine/threonine-protein kinase MRCK beta (Homo sapiens), sequence (Q9Y5S2 whole entry): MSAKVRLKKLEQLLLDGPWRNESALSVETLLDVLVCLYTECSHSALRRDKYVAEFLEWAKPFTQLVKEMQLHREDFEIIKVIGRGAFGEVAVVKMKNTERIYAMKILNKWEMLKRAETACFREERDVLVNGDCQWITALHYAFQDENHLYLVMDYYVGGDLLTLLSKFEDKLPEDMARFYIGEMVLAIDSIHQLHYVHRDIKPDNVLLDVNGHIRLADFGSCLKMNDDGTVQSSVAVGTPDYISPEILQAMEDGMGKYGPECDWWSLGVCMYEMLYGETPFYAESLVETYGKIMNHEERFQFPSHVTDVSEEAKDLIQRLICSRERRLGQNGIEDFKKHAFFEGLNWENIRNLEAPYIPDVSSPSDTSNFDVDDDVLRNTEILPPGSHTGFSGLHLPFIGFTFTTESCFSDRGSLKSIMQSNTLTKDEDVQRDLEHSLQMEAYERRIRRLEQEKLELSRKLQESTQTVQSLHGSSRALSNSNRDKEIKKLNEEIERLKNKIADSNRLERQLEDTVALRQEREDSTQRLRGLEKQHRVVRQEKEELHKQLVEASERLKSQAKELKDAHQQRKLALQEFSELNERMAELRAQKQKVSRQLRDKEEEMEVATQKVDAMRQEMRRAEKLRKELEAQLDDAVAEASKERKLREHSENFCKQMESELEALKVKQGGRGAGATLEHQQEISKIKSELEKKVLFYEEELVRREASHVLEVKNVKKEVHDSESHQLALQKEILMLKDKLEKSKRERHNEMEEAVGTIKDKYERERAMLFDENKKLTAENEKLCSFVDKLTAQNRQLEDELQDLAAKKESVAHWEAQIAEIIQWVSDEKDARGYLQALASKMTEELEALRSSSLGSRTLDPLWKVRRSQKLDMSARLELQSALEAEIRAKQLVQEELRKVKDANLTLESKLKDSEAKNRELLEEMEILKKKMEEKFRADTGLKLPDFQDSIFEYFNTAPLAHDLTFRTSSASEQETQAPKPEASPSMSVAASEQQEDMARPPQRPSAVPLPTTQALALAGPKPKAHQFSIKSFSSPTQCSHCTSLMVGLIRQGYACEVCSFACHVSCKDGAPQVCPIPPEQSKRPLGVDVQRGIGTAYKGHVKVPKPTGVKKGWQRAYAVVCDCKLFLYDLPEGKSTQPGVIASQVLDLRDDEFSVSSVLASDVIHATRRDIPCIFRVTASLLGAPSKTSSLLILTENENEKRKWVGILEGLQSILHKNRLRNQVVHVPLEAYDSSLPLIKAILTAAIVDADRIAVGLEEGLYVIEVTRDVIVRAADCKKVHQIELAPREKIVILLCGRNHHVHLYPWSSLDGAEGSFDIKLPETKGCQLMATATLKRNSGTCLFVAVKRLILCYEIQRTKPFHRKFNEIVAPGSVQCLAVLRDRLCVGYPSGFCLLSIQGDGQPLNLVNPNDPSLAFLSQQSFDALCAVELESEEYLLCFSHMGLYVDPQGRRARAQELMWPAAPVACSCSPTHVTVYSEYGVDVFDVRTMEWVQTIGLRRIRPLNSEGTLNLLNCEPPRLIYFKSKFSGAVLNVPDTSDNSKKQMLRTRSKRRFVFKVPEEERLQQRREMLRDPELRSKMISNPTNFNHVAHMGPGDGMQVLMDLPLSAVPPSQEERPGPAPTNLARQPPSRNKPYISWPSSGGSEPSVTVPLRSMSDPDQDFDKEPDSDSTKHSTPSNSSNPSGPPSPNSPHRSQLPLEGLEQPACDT
RAC-alpha serine/threonine-protein kinase (Homo sapiens), sequence (P31749 whole entry): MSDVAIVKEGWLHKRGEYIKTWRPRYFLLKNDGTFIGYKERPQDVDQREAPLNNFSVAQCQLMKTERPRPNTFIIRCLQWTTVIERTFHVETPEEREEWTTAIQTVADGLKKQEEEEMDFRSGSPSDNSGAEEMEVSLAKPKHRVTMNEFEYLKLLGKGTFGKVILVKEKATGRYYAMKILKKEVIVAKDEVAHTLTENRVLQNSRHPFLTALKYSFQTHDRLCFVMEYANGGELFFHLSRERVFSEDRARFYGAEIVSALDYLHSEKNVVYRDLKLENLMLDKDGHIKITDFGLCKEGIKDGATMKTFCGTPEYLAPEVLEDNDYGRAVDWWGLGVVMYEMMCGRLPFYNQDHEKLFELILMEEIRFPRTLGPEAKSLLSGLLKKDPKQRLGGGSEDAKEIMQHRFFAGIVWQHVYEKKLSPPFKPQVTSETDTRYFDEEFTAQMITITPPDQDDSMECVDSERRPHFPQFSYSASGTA
RAC-beta serine/threonine-protein kinase (Homo sapiens), sequence (P31751 whole entry): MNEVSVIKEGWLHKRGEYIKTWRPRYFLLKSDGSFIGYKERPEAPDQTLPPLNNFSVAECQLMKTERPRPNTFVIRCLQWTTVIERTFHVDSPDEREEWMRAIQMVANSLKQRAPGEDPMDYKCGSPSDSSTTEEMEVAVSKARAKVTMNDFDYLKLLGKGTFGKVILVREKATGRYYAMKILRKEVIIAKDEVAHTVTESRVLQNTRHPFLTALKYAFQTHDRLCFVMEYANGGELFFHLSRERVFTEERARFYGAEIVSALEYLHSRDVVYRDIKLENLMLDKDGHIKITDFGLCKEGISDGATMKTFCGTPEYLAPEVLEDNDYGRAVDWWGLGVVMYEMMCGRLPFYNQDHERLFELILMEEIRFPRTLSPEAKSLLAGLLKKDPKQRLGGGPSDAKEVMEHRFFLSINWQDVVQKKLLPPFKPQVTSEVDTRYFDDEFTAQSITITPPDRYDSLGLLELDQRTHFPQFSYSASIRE
Ribosomal protein S6 kinase alpha-4 (Homo sapiens), sequence (O75676 whole entry, looked up): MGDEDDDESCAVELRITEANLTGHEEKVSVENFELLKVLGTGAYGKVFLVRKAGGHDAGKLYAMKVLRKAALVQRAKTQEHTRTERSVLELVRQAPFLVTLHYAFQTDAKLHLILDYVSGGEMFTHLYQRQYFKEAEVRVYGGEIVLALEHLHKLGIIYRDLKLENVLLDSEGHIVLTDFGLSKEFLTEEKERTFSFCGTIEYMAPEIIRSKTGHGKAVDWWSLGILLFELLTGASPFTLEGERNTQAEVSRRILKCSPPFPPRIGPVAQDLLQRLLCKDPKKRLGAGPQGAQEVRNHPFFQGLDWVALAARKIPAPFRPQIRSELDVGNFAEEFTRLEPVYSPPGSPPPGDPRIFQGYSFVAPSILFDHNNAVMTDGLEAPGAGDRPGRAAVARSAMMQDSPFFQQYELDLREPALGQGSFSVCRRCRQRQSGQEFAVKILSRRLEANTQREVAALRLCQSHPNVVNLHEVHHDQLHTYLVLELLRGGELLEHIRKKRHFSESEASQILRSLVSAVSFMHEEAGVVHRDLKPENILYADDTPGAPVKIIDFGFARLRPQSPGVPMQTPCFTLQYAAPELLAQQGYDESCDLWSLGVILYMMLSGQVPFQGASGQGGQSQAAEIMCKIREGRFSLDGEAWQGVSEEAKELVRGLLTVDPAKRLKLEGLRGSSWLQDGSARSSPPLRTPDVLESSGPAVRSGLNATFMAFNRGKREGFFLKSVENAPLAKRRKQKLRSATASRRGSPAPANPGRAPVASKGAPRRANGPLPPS
RAC-gamma serine/threonine-protein kinase (Homo sapiens), sequence (Q9Y243 whole entry): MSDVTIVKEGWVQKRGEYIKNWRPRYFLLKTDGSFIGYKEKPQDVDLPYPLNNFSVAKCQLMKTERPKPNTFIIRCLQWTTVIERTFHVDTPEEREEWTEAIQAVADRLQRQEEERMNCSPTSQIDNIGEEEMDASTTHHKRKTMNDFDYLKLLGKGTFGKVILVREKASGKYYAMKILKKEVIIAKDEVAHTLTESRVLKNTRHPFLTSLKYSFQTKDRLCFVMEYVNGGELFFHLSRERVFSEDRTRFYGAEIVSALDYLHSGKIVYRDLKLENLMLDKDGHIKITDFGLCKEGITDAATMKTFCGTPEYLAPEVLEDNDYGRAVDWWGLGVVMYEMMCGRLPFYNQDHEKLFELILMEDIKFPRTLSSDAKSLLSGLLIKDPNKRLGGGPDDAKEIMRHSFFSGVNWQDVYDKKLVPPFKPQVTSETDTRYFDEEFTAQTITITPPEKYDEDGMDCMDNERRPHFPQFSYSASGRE
G protein-coupled receptor kinase 6 (Homo sapiens), sequence (P43250 whole entry, looked up): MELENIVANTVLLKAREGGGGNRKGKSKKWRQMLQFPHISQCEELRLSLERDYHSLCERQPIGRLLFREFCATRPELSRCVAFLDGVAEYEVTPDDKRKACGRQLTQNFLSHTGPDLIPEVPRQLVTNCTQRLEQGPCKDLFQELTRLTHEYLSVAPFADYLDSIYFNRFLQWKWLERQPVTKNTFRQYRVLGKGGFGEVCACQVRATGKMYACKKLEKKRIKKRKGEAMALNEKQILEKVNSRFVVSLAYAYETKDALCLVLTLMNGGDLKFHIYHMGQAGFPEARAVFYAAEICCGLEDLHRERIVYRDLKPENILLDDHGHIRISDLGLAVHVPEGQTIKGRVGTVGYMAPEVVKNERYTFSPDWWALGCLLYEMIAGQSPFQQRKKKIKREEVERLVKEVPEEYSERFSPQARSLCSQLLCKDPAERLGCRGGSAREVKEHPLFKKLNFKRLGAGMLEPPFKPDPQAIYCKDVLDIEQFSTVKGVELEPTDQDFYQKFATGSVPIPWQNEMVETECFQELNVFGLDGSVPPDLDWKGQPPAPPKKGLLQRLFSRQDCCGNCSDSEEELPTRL
Ribosomal protein S6 kinase beta-1 (Homo sapiens), sequence (P23443 whole entry, looked up): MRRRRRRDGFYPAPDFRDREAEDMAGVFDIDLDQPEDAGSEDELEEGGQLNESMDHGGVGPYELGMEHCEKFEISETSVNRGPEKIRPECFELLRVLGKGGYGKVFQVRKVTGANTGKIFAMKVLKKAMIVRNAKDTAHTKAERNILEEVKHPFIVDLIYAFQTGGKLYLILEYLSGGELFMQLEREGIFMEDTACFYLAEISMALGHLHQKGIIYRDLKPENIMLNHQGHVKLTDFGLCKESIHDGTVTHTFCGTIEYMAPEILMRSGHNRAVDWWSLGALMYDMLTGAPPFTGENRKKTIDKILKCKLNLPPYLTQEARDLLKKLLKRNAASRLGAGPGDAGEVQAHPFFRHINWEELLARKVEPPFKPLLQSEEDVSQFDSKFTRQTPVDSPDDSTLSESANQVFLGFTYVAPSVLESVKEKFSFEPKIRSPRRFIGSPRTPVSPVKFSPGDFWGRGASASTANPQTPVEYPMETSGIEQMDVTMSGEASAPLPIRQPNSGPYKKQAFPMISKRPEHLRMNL

What is called inhibition is the change of the read-out against control, counted positive when it falls. As for `CCc1cccc(CC)c1/C=C/c1cncc(C(=O)NC)c1`, the inhibition in [1] came to 0.7%; in test [2] it was 0.8%; in test [3], 2.06%; in [4], 1.3%; in test [5], 2.25%; in test [6], 1.32%. In addition, the inhibition in [7] is -2.11%; in test [8], -0.96%; in [9] it was 1.2%; in [10] it was -8.54%; in test [11] it was 0.02%; in test [12], 0.07%. The inhibition in test [13] came to 0.83%; in [14], 1.46%; in test [15] it was 3.05%; in test [16], 2.79%; in test [17], 0.51%; in [18], 2.52%. The inhibition in test [19] amounted to 1.3%; in [20] it was 0.41%.

Regarding `CN(c1ccc(NC(=O)Nc2c(Cl)cccc2Cl)cc1)c1ccnc(Nc2cccc(CS(C)(=O)=O)c2)n1`, the inhibition was 0.48% in test [1]; 1.09% in [2]; 0.5% in test [3]; 2.1% in [4]; 3.21% in [5]; -0.15% in [6]. Further, the inhibition in [7] was found to be 3.24%; in [8], 3.8%; in test [9], 3.79%; in [10] it was 1.55%; in test [11], 1.56%; in test [12], 2.97%. Besides, the inhibition in test [13] worked out at 0.43%; in test [14], 0.92%; in test [15] it was 2.92%; in test [16], 4.25%; in test [17], 2.24%; in [18] it was 4.1%. Moreover, the results for the inhibition in test [19] and in test [20] were -1.3% and 2.4%, respectively.

In the case of `COc1cc(Nc2ncc3c(C)nc(-c4cccc(C(F)(F)F)c4)n3n2)cc(OC)c1OC`, the inhibition came out at 0.55% in test [1]; 0.77% in test [2]; 1.62% in test [3]; 1.52% in test [4]; 1.12% in [5]; 1.21% in test [6]. Also, the inhibition in [7] is 1.33%; in test [8] it was 4.77%; in test [9], 3.66%; in [10], 6.59%; in [11] it was -0.66%; in [12], 4.12%. Besides, the inhibition in test [13] is -1.16%; in test [14], -0.4%; in test [15] it was 2.79%; in test [16], 5.2%; in [17], 2.89%; in test [18], 8.48%. Further, the inhibition was 2.17% in test [19] and 5.51% in test [20].

As to `COC(=O)Nc1nc2ccc(Sc3ccc(NC(=O)Nc4cc(C(F)(F)F)ccc4F)cc3)cc2[nH]1`, the inhibition in test [1] was 0.65%; in [2], 0.76%; in [3], -0.16%; in test [4], -0.51%; in [5], 0.73%; in test [6], 0.99%. Further, the inhibition in test [7] is 2.62%; in [8] it was -0.1%; in test [9], -0.34%; in test [10] it was -6.83%; in test [11], 0.78%; in test [12], 0.4%. Besides, the inhibition in [13] is -0.23%; in test [14] it was -1%; in test [15], 1.97%; in [16], 2.08%; in [17], 0.7%; in test [18], 0.37%. Moreover, the results for the inhibition in [19] and in [20] were 78.2% and 7.6%, respectively.

With `Cc1ccc(C(=O)NC(C)C)cc1-c1ccc(C(=O)NCC2CC2)cc1`, the inhibition in test [1] was -2.54%; in test [2], -2.49%; in test [3], -4.74%; in [4], -3%; in [5] it was -3.94%; in test [6] it was -1.32%. The inhibition in [7] is -3.15%; in test [8] it was -2.12%; in test [9], -1.17%; in [10], -7.32%; in [11], 0.02%; in test [12], -2.08%. Moreover, the inhibition in test [13] was 0.15%; in test [14], 0.39%; in test [15], -3.69%; in [16], -3.9%; in [17], -1.65%; in test [18], -2.17%. In addition, the inhibition is -2.1% in [19] and -2.29% in test [20].

On to `CN(C)CCOc1ccc(-c2cc(-c3ccc4c(c3)CCC4=NO)c(-c3ccncc3)o2)cc1`, for which the inhibition was -0.58% in [1]; -0.16% in [2]; -0.71% in [3]; -0.42% in test [4]; -0.65% in [5]; 5.79% in test [6]. The inhibition in [7] was -3.48%; in [8], -0.1%; in test [9] it was 2.18%; in test [10] it was -5.7%; in test [11] it was -0.43%; in test [12], -0.33%. In addition, the inhibition in [13] is -0.99%; in [14], -2.76%; in test [15], -1.98%; in test [16] it was -2.88%; in [17], 0.1%; in test [18] it was -2.21%. Besides, the inhibition in test [19] was -1.83%; in [20] it was -2.77%.

The values are drawn from ChEMBL document CHEMBL1961873, “Compounds: GSK PKIS; Assays: Nanosyn kinase panel” (2012).
